According to PubChem BioAssay (NCATS):
Results filed as inconclusive are left out. Active and inactive are the calls of the source. Unless noted, calls follow the shape of the dose curve; as a rule, active = well fitted curve in either direction with a large enough effect (not every such curve was filed as active); inconclusive = small, poorly fitted or top-dose-only effect, or another doubt; inactive = flat fitted curve, though single readings scatter.

Assays:
[1] = biological target: Lysosomal acid glucosylceramidase (Homo sapiens) (UniProt P04062); assay: Glucocerebrosidase-p2 (AID 348; in the data active = potency below about 10 µM; also: potency is read from the fitted curve at half-maximal effect); details: purified GBA, blue fluorogenic substrate, 40 min
Lysosomal acid glucosylceramidase (Homo sapiens), sequence (P04062 whole entry, looked up): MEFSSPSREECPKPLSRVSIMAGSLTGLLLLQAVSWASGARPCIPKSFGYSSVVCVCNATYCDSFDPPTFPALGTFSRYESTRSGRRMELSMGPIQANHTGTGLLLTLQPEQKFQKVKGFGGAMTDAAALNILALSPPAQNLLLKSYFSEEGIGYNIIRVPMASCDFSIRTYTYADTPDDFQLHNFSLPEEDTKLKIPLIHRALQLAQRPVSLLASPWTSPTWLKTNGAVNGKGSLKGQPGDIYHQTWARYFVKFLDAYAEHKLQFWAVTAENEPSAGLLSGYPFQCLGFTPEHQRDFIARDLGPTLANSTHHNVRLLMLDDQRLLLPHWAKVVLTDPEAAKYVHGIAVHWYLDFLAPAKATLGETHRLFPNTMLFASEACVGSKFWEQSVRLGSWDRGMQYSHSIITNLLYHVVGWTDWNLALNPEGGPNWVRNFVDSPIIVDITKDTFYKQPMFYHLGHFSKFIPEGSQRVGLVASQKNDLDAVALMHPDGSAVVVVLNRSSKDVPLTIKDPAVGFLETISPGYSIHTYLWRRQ
How it was run: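 Compounds titrated from 0.6 nM upwards against 0.2 nM enzyme in pH 5.9 citric acid/KH2PO4, taurocholate, tween-20; blue fluorogenic substrate 80 uM, 40 min room temperature, stopped and read Ex 365/Em 440 for AC50.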

[2] = AP1 Signaling Pathway (AID 357); details: ME-180 AP-1-bla reporter, EGF-induced, beta-lactamase ratio, 5 h; at 7.69 µM (top of the series) unless noted; also: % is scaled to controls: 0 for no effect and ±100 for the full control effect
How it was run: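 Modulation of EGF-driven AP-1 transcription was assessed with a beta-lactamase reporter in ME-180 cells. Compound and EC50 EGF were co-incubated 5 hours at 37 °C before 2.5-hour CCF4 loading at room temperature and dual-emission reading.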

[3] = biological target: Cytochrome P450 1A2 (Homo sapiens) (UniProt P05177); assay: p450-cyp1a2 (AID 410; calls by dose curve; also: potency is read from the fitted curve at half-maximal effect;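 as to activity change, negative = inhibition: -100% = full effect of reference inhibitor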); details: recombinant CYP1A2, luciferin-ME demethylation, luminescence; series mostly up to 57 µM
Cytochrome P450 1A2 (Homo sapiens), sequence (P05177 whole entry, looked up): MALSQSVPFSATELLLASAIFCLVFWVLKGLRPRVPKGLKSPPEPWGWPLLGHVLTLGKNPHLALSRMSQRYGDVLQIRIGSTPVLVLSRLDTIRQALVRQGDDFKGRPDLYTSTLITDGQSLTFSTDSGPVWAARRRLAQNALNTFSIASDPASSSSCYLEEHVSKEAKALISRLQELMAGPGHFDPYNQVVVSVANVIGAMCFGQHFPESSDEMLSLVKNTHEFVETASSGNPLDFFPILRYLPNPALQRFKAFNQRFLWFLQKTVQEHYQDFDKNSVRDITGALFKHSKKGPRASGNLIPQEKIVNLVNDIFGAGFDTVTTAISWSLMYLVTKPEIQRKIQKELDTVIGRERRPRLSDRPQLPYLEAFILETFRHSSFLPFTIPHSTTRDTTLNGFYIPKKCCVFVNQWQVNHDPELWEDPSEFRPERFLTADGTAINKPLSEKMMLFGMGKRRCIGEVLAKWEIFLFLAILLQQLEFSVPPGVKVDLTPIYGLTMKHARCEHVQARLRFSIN
How it was run: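 Inhibition was calculated relative to 57 uM furafylline (full inhibition). The reaction used human CYP1A2 at 20nM with Luciferin-ME at its Km, 100uM, driven by an NADPH-regenerating system for 60 min at room temperature.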

[4] = Stat Signaling Pathway (AID 446); details: ME-180 SIE beta-lactamase reporter, IL-6 stimulated, 5 h; at 7.69 µM (top of the series) unless noted;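 also: ME-180 cervical cancer cells given 40 pM IL-6 alongside compound; SIE-controlled beta-lactamase reporter measured as 460/530 nm FRET emission ratio; % is scaled to controls: 0 for no effect and ±100 for the full control effect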
How it was run: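 ME-180 cells carrying a SIE-driven beta-lactamase reporter are stimulated with 40 pM IL-6 for 5 h at 37C in the presence of compound. The 460/530 nm FRET substrate ratio is read after 2.5 h at RT. Data are normalised to 300 pM IL-6 and to 125 nM JAK inhibitor controls.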

[5] = biological target: Glucocorticoid receptor (Homo sapiens) (UniProt P04150); assay: GR-GFP Redistribution (AID 450;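 active = compounds whose dose series gives a full or clear partial fitted curve of increased nuclear translocation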; also: potency is read from the fitted curve at half-maximal effect); details: U2OS GR-GFP nuclear translocation, laser cytometry, 2 h
Glucocorticoid receptor (Homo sapiens), sequence (P04150 whole entry, looked up, the tested form may be a part): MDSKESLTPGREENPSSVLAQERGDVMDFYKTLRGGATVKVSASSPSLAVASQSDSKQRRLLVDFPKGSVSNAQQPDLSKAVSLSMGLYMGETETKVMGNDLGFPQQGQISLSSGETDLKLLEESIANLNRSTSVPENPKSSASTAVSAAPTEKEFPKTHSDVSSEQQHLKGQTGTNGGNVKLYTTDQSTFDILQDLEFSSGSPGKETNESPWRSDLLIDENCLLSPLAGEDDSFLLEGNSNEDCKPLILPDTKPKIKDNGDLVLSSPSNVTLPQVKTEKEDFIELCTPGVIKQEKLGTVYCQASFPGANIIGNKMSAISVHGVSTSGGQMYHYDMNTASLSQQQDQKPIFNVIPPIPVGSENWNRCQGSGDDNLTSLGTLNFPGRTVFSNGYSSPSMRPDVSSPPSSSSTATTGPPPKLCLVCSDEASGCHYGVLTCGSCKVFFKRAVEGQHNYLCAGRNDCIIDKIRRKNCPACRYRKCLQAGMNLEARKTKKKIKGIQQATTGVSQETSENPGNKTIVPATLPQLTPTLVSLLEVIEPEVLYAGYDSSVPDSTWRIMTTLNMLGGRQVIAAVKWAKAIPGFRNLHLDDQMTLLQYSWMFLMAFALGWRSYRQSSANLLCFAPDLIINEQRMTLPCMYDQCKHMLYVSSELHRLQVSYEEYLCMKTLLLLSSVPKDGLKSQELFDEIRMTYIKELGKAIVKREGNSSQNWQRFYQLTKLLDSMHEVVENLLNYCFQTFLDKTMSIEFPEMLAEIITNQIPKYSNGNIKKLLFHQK

[6] = biological target: Glucocorticoid receptor (Homo sapiens) (UniProt P04150); assay: GR-EFC Redistribution (AID 451; calls by dose curve; also: potency is read from the fitted curve at half-maximal effect); details: CHO-K1 GR-EFC translocation, beta-gal luminescence, 2 h
How it was run: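 CHO-K1 cells expressing nuclear EA and GR-ED fragments of b-gal; compounds titrated up to 46 uM final, 2 h at 37 C. GR nuclear translocation read as complemented b-gal luminescence after 1 h RT detection.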

[7] = biological target: Mitogen-activated protein kinase 10 (Mus musculus) (UniProt Q61831); assay: JNK3 AlphaScreen Assay (AID 530); details: JNK3 lysate, c-Jun phosphorylation; series mostly up to 57.1 µM;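 also: kinase came from lysate of stimulated human HepG2 cells; signal reports phosphorylation of biotinylated GST-cJun 1-79 at Ser73 with 10 µM ATP; % is scaled to controls: 0 for no effect and ±100 for the full control effect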
How it was run: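 qHTS format: compounds tested as titrations against IL-1beta/TNF-alpha-activated HepG2 lysate JNK3 with biotin-GST-cJun substrate and 10 uM ATP at room temperature. Loss of anti-phospho-cJun AlphaScreen signal indicates inhibition.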

[8] = biological target: 3',5'-cyclic-AMP phosphodiesterase 4B (Homo sapiens) (UniProt Q07343); assay: qHTS Assay for Inhibitors of PDE-IV (AID 607; active = well fitted activation curve with a large enough effect in the main read-out, with a control signal flat, not every such curve was filed as active; also: % of control where 0% means no effect); details: HEK293 ACTOne CNG channel cells, membrane potential fluorescence; series mostly up to 22.9 µM
3',5'-cyclic-AMP phosphodiesterase 4B (Homo sapiens), sequence (Q07343 whole entry, looked up): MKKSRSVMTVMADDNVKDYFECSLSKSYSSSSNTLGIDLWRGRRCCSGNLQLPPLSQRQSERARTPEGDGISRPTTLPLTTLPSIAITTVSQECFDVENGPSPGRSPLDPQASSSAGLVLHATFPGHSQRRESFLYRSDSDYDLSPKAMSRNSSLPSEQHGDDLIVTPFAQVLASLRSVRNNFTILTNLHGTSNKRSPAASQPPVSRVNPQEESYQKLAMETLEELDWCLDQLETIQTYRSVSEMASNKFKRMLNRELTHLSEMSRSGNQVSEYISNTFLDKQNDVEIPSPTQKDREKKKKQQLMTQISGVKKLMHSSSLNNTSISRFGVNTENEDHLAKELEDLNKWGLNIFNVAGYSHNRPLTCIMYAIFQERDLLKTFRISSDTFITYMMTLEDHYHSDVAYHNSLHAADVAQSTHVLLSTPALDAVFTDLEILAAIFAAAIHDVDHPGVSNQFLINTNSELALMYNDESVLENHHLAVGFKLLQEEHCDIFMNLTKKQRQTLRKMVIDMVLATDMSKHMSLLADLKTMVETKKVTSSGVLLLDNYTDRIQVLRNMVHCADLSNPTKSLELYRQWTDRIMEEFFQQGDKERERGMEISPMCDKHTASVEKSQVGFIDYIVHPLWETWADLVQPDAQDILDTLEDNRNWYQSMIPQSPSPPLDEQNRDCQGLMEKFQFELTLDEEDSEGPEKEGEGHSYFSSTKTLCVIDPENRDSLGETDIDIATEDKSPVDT
How it was run: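 HEK293 ACTOne cells with CNG channel (1000/well), endogenous PDE4; membrane potential dye, compounds up to 22.9 uM final. Fluorescence Ex 535/Em 590; RO 20-1724 (100 uM final) as reference.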

[9] = biological target: Cytochrome P450 3A4 (Homo sapiens) (UniProt P08684); assay: qHTS Assay for Activators of Cytochrome P450 3A4 (AID 885; active = well fitted curve in the direction sought with a large enough effect; an effect the other way counts as inactive or inconclusive; also: nearly all actives have a fitted effect of over 65% in size); details: recombinant CYP3A4, Luciferin-PPXE luminescence, 60 min; series mostly up to 57.1 µM
Cytochrome P450 3A4 (Homo sapiens), sequence (P08684 whole entry, looked up): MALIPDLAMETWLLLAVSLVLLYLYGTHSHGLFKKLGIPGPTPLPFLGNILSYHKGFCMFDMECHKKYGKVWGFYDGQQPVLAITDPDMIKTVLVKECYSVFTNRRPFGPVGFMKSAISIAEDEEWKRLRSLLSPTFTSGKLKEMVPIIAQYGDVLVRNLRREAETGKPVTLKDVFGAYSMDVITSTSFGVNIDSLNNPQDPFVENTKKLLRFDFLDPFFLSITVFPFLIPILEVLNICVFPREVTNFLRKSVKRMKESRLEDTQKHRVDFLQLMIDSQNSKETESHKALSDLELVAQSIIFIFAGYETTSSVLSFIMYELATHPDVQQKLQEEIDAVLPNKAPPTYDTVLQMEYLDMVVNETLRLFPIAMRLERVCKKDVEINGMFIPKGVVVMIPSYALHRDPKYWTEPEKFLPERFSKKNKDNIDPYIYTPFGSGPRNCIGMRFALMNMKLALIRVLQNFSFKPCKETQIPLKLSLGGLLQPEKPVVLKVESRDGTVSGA
How it was run: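 Human CYP3A4 (20 nM) with Luciferin-PPXE at 25 uM (its KM) in 200 mM KPO4; 10 min compound preincubation, then NADPH regeneration and 60 min reaction at RT. Luciferin read by luminescence; normalized to 57 uM ketoconazole full inhibition.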

[10] = Confirmation and Secondary Assay for Modulators of Hemoglobin Beta Chain Splicing at IVS2 654 locus (AID 910; active = well fitted curve in the direction sought with a large enough effect; an effect the other way counts as inactive or inconclusive;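 also: HeLa cells stably carrying EGFP split by mutant beta-globin IVS2-654 intron; % of control where 0% means no effect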); details: HeLa EGFP-654 splicing reporter, GFP fluorescence, 48 h; series mostly up to 38.3 µM
How it was run: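 HeLa cells stably expressing EGFP interrupted by β-globin IVS2-654 intron, seeded overnight in Opti-MEM/2% FCS, then treated 2 days at 37 °C. Restored splicing read as total peak GFP intensity per well by laser scanning cytometry (488 nm excitation, 500–520 nm emission); 500 nM antisense PNA as control.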

[11] = Confirmation and Secondary Assay for Modulators of Hemoglobin Beta Chain Splicing at IVS2 705 locus (AID 930; active = well fitted curve in the direction sought with a large enough effect; an effect the other way counts as inactive or inconclusive;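 also: HeLa cells stably expressing the EGFP-705 splicing reporter; GFP fluorescence per well restored by corrected splicing of the IVS2-705 intron in EGFP; % of control where 0% means no effect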); details: HeLa EGFP-705 splicing reporter, GFP fluorescence, 48 h; series mostly up to 38.3 µM
How it was run: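 Assay measures total GFP intensity per well in HeLa EGFP-705 cells after 2 days with compound; mis-splicing normally truncates EGFP, so fluorescence indicates corrected splicing.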

[12] = qHTS Assay for Lipid Storage Modulators (AID 1519; calls by dose curve); details: Drosophila S3 cells, BODIPY lipid droplet/cell ratio, laser cytometry, cells loaded with oleic acid; for activity change, negative = inhibition: at 57.5 µM (top of the series)
How it was run: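 Cells seeded at 5,000 per well were treated with compounds over a concentration series and loaded with oleic acid (400 uM, as added). Lipid droplet fluorescence (488 nm excitation, 500-530 nm channel) was read by laser-scanning cytometry and normalized to 20 uM Triacsin C.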

[13] = biological target: Ubiquitin carboxyl-terminal hydrolase 1 (Homo sapiens) (UniProt O94782); assay: Inhibitors of USP1/UAF1: Pilot qHTS (AID 504865; active = well fitted curve in the direction sought with a large enough effect; an effect the other way counts as inactive or inconclusive;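 also: rhodamine fluorescence freed from ubiquitin-rhodamine substrate followed over time; top concentration of the series differs between compounds; % is scaled to controls: 0 for no effect and ±100 for the full control effect; nearly all actives have a fitted effect of over 35% in size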); details: purified USP1/UAF1, Ub-rhodamine cleavage fluorescence; series mostly up to 54.9 µM
Ubiquitin carboxyl-terminal hydrolase 1 (Homo sapiens), sequence (O94782 whole entry, looked up): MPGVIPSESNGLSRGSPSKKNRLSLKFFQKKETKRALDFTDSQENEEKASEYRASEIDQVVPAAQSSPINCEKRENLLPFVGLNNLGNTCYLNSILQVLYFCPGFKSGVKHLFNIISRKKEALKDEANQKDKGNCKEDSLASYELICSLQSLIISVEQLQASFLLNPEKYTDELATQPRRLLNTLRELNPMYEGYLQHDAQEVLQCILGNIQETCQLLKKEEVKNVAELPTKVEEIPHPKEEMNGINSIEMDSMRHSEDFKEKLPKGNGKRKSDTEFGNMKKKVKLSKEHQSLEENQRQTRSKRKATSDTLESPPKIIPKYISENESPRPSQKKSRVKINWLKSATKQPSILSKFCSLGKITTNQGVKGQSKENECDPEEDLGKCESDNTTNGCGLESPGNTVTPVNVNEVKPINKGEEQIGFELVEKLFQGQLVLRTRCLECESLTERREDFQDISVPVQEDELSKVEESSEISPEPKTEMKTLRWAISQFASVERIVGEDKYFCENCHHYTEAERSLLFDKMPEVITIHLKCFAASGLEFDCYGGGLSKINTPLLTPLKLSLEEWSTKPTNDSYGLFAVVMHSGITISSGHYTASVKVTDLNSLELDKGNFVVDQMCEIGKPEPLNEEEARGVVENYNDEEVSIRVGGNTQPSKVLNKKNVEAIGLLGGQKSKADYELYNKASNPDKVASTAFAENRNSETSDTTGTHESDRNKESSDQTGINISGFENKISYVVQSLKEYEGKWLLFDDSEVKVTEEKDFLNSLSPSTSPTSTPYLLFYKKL
How it was run: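 In 50mM HEPES pH 7.8 containing 0.5mM EDTA, 1mM TCEP, 0.1 mg/ml BSA and 0.01% Tween-20, 1nM USP1/UAF1 is exposed to compound for 15 min, then Ub-Rho (150nM final) is added and fluorescence is read over time.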

[14] = Primary qHTS for small molecule stabilizers of the endoplasmic reticulum resident proteome: Secreted ER Calcium Modulated Protein (SERCaMP) assay (AID 1508630; active = well fitted curve in the direction sought with a large enough effect; an effect the other way counts as inactive or inconclusive; also: % is scaled to controls: 0 for no effect and ±100 for the full control effect); details: SH-SY5Y GLuc-SERCaMP (Gaussia luciferase released on ER calcium loss) secretion, thapsigargin, luminescence; series mostly up to 38.4 µM
How it was run: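 GLuc-SERCaMP-expressing SH-SY5Y cells, pretreated 16 h with compound, are challenged with thapsigargin to empty ER calcium stores; after 4 h, coelenterazine is added directly to the medium and luminescence is imaged.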

[15] = biological target: Cytochrome P450 3A4 (Homo sapiens) (UniProt P08684); assay: qHTS Assay for Inhibitors and Substrates of Cytochrome P450 3A4 (AID 884; active = well fitted curve in the direction sought with a large enough effect; an effect the other way counts as inactive or inconclusive; also: potency is read from the fitted curve at half-maximal effect; nearly all actives have a fitted effect of over 50% in size); details: recombinant CYP3A4, Luciferin-PPXE luminescence; series mostly up to 57.1 µM
How it was run: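 20 nM human CYP3A4 with 25 uM Luciferin-PPXE (at KM) in 200 mM KPO4, preincubated 10 min with compound; NADPH regeneration started a 60 min RT reaction. Luciferin detected by luminescence, normalized to 57 uM ketoconazole as full inhibition.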

[16] = biological target: Cytochrome P450 2D6 (Homo sapiens) (UniProt P10635); assay: qHTS Assay for Inhibitors and Substrates of Cytochrome P450 2D6 (AID 891; active = well fitted curve in the direction sought with a large enough effect; an effect the other way counts as inactive or inconclusive; also: potency is read from the fitted curve at half-maximal effect; nearly all actives have a fitted effect of over 60% in size); details: recombinant CYP2D6, luciferin-ME EGE luminescence; series mostly up to 57.1 µM
Cytochrome P450 2D6 (Homo sapiens), sequence (P10635 whole entry, looked up): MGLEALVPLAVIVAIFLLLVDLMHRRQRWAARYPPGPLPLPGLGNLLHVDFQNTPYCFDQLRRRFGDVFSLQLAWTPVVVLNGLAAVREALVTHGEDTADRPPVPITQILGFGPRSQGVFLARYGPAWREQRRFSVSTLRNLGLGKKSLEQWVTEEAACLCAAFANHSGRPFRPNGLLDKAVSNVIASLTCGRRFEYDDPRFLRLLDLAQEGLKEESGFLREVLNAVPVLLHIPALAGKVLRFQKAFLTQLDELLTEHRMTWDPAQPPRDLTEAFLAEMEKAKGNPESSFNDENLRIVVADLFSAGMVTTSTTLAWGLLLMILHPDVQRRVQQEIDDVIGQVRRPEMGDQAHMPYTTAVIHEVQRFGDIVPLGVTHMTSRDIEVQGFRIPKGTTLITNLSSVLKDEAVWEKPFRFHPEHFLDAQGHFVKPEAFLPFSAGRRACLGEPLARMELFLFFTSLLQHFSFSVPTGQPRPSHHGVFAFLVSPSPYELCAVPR
How it was run: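 Human CYP2D6 (5 nM) with 30 uM Luciferin-ME EGE (at Km) in 100 mM KPO4, compound preincubated 10 min, then NADPH regeneration system for 60 min at room temperature. Luciferin read by luminescence; normalized to 1.43 uM quinidine.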

[17] = measured here: cell count channel max response
[18] = measured here: lipid channel max response

Row | Compound | Potency [1] | activity change, negative = inhibition [2] | Potency [3] | activity, negative = inhibition [4] | Potency [5] | Potency [6] | Potency [7] | Potency [8] | Potency [9] | Potency [10] | outcome [11] | activity change, negative = inhibition [12] | max response [12, 17] [%] | max response [12, 18] [%] | Potency [13] | outcome [14] | Potency [15] | Potency [16]
1 | Cc1cnc(CNc2ncnc3ccc(-c4cccc(C#N)c4)cc23)cn1 | > 11.4 µM (inactive) | -21.7% (inactive) | 0.398 µM (active) | -7.7% (inactive) | > 46 µM (inactive) | > 46 µM (inactive) | inactive | inactive | inactive | inactive | inactive | 11.4% (inactive) | -3.07 | 8.37 | inactive | inactive | – | –
2 | Cc1noc(C)c1C(=O)N1CCC2(CCCN(Cc3ccc(C#N)cc3)C2)CC1 | > 11.4 µM (inactive) | 4.42% (inactive) | inactive | 3.17% (inactive) | – | > 46 µM (inactive) | inactive | inactive | – | – | – | 6.31% (inactive) | 22.7 | 33.4 | – | inactive | – | –
3 | COCC(=O)N1CCC2(CC1)CCN(c1cccc(-c3ccccc3)c1)CC2 | > 11.4 µM (inactive) | -4.83% (inactive) | 5.01 µM (active) | -8.32% (inactive) | – | > 46 µM (inactive) | inactive | inactive | – | – | – | -0.758% (inactive) | -9.9 | -7.13 | – | inactive | – | –
4 | CC(C)CN1CC2(CCN(C(=O)c3cccc(F)c3)CC2)C1 | > 11.4 µM (inactive) | 10.2% (inactive) | inactive | -19.8% (inactive) | – | > 46 µM (inactive) | inactive | inactive | – | – | – | 2.36% (inactive) | 11.5 | 16.2 | – | inactive | – | –
5 | O=C(c1csnn1)N1CCC2(CC1)CCN(C(c1ccccc1)c1ccccc1)CC2 | > 11.4 µM (inactive) | -5.85% (inactive) | inactive | 4.86% (inactive) | – | > 46 µM (inactive) | inactive | inactive | – | – | – | -2.09% (inactive) | 3.93 | 2.32 | – | inactive | – | –
6 | COc1ccc(C(=O)N2CCC3(CCN(Cc4ccccc4OC)CC3)CC2)cc1 | > 11.4 µM (inactive) | -0.655% (inactive) | inactive | -4.81% (inactive) | – | > 46 µM (inactive) | inactive | inactive | – | – | – | 2.01% (inactive) | 10.3 | 16.6 | – | inactive | – | –
7 | CN(C)Cc1ccccc1-c1cncnc1NCc1cccnc1 | > 11.4 µM (inactive) | -0.642% (inactive) | 12.6 µM (active) | 9.42% (inactive) | > 46 µM (inactive) | > 46 µM (inactive) | inactive | inactive | inactive | inactive | inactive | 2.08% (inactive) | 3.75 | 4.73 | inactive | inactive | 1.58 µM (active) | 6.31 µM (active)
